Experimental data: PubChem BioAssay AID1851 (National Center for Advancing Translational Sciences (NCATS), 2009)
Several values for one entry are separate records, joined by “and”; a condition that tells them apart may be missing. Identical values can stand only once. Screen size: about 16,000 compounds; about 5,800 (36%) were called active. Inconclusive results (about 23%) are left out. Calls follow the shape of the dose curve; as a rule, active = well fitted curve in the direction sought with a large enough effect; inconclusive = small, poorly fitted or top-dose-only effect, or effect the other way; inactive = no such curve, though single readings can be large or run the other way. This is one part of the list. Some compounds were tested as several samples or in several runs, with calls that do not always agree.

target: Cytochrome P450 2C19 (Homo sapiens) (UniProt P33261); assay: Cytochrome panel assay with activity outcomes; conditions: recombinant CYP, pro-luciferin dealkylation, luminescence, p450-cyp2c19; series mostly up to 57.1 µM
Sequence (P33261 whole entry, looked up): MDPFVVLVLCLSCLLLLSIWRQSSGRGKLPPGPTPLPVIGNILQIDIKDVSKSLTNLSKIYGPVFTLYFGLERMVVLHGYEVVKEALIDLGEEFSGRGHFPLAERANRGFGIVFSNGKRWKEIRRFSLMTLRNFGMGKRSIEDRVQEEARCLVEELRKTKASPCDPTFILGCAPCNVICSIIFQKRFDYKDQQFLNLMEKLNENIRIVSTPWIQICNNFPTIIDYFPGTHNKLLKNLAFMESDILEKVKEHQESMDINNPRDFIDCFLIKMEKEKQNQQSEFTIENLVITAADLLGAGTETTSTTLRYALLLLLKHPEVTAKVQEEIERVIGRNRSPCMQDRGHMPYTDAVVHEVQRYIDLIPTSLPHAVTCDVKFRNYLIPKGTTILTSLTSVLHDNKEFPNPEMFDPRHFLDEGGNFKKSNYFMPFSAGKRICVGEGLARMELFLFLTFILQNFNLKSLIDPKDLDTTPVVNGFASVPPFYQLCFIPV
% is scaled to controls: 0 for no effect and ±100 for the full control effect.

SMILES | AC50 | activity, negative = inhibition
COc1ccc(-n2cnnc2)cc1 | inactive | 
CC(C)c1ccc2nc3sc(C(=O)N4CCc5ccccc5C4)c(N)c3cc2c1 | 3.55 µM (active) | 
CCN[C@@H]1C[C@H](C)S(=O)(=O)c2sc(S(N)(=O)=O)cc21 | inactive | 
Nc1ncnc2c1ncn2[C@@H]1O[C@@H](C(=O)NC2CC2)[C@H](O)[C@@H]1O | inactive | 
Cc1ccc(S(=O)(=O)N2CCN(Cc3ccccc3C(F)(F)F)CC2)cc1 | 2.24 µM (active) | 
CN1CCC2(CC1)CCN(C(=O)c1ccncc1)CC2 | inactive | 
Cc1ccc(-c2n[nH]c(=S)n2/N=C/c2cccn2C)cc1 | 14.1 µM (active) | 
CCc1ccc(OCC(=O)Nc2ccc(-c3nc4ccccc4o3)c(O)c2)cc1 | inactive | 
O=C(Cc1cccs1)N1CCC(c2nc3c(nnn3Cc3ccccc3Cl)c(=O)[nH]2)CC1 | 2 µM (active) | 
CCN1C(=O)[C@H]2[C@H]3[C@H](O)[C@H](O)C/C(=N/OCC(C)C)[C@H]3CC[C@@H]2C1=O |  | 28.2% [at 11.4 µM] (inactive)
O=C1NCC2(CCN(CCc3ccccc3)CC2)O1 | inactive | 
C[C@@]12C(=O)OC(=O)[C@@]1(C)[C@@H]1CC[C@@H]2O1 | inactive | 
COc1ccccc1NC(=O)CC1COc2ccccc2O1 (stereo unspecified) | 7.08 µM (active) | 
Cc1ccc(C)c(N2CCN(C(=O)c3ccc4nc(-c5ccco5)c(-c5ccco5)nc4c3)CC2)c1 | 8.91 µM (active) | 
CN(C)c1ccc(-c2cc(Nc3ccc(F)cc3)ncn2)cc1 | 2 µM (active) | 
COc1ccc(F)cc1S(=O)(=O)NC(Cc1ccccc1)C(N)=O (stereo unspecified) | 7.08 µM (active) | 
COc1ccccc1-c1ccc2ncnc(N(C)C)c2c1 | 0.501 µM (active) | 
C=CCNS(=O)(=O)c1cccc2cc(C(=O)O)c(O)cc12 | inactive | 
O=C(N/N=C/c1ccc(Cl)cc1)Nc1ccccc1 | 11.2 µM (active) | 
Cc1c(-n2cc(C(=O)c3cc(Cl)ccc3O)cc(C#N)c2=O)c(=O)n(-c2ccccc2)n1C | inactive | 
CCc1ccc(N(C(=O)c2csnn2)C(C(=O)NCc2ccccc2)c2ccco2)cc1 (stereo unspecified) | 3.16 µM (active) | 
COCC(=O)N1CCC2(CC1)CCN(C(=O)NC(C)C)CC2 | inactive | 
N#Cc1cccc(NC(=O)N2CCCC3(CCN(C(=O)c4cccc(F)c4)CC3)C2)c1 | inactive | 

SMILES | AC50 | activity, negative = inhibition
Cn1c(OCc2ccc3c(c2)OCO3)nc2c1c(=O)n(Cc1ccc(Cl)c(Cl)c1)c(=O)n2C | 10 µM (active) | 
CN(C)C(=O)c1ccc(-c2ccc3ncnc(N4CCNCC4)c3c2)cc1 | inactive | 
COC(=O)c1ccccc1-c1ccc(/C=C2\C(=O)N(c3ccccc3)N=C2c2ccccc2)o1 | 1.41 µM (active) | 
CC(C)(C)NS(=O)(=O)c1ccc(NS(=O)(=O)c2ccc(F)cc2)cc1 | inactive | 
O=C(N/N=C1\CCCc2ccccc21)c1ccc([N+](=O)[O-])cc1Cl | 4.47 µM (active) | 
CCCn1nc2cc(C(=O)NCc3ccccc3OC)ccc2c1OCC | 20 µM (active) | 
Cc1ccccc1-c1nc(N(C)C)c2ccccc2n1 | 20 µM (active) | 
COc1ccc([C@@H]2Sc3ccccc3N(CCN(C)C)C(=O)[C@@H]2OC(C)=O)cc1 | inactive | 
O=C(NCCC[N+]1=CC=N[C@H]1c1ccccc1)N1CCCc2nc(-c3ccc(Br)cc3)ccc21 |  | -32% [at 11.4 µM] (inactive)
Cc1cc(NC(=O)Nc2ccc(N(C)C)cc2)c2cc(F)cc(F)c2n1 | 15.8 µM (active) | 
CCOC(=O)c1cc(-c2ccccc2)sc1NC(=O)C(C)(C)C | inactive | 
CCOC(=S)NC(=O)c1sc2ccccc2c1Cl | 3.16 µM (active) | 
CN(C)c1ccc(-c2ccc3ncnc(-n4ccnc4)c3c2)cc1 | 10 µM (active) | 
NC(=O)C[C@H](NC(=O)Cc1ccc(O)cc1O)C(=O)O | inactive | 
C=CCOc1c(Br)cc(CNc2ccc(NC(=O)C(C)C)c(OC)c2)cc1OC | 3.55 µM (active) | 
O=C(N/N=C/c1ccc2c(c1)OCO2)/C(=C/c1ccc2c(c1)OCO2)NC(=O)c1ccccc1 | 14.1 µM (active) | 
CCOC(=O)c1sc(NC(=O)CSc2n[nH]c(-c3ccc(Cl)cc3Cl)n2)c(C#N)c1C | 2.24 µM (active) | 
Cc1ccsc1/C=N/Nc1nc(Cl)c(Cl)cc1Cl | 7.94 µM (active) | 
COc1cccc(C2C3(C#N)C(N)=NC(OC)(OC)C23C#N)c1 (stereo unspecified) | 4.47 µM (active) | 
COc1ccc2c3c([nH]c2c1)[C@@H]1C[C@@H]2[C@@H](C[C@H](O)[C@H](OC)[C@H]2C(=O)O)CN1CC3 | inactive | 
Nc1nc2c(ncn2COC(CO)CO)c(=O)[nH]1 | inactive | 
NC(=O)NC(=O)[C@H]1CCCC[C@@H]1C(=O)O |  | 12.1% [at 11.4 µM] (inactive)
O=c1cc(-c2ccc(O)cc2)oc2cc(O)cc(O)c12 | 7.94 µM (active) | 

SMILES | AC50 | activity, negative = inhibition
COc1ccc(CNC(=O)CN(CC2CCCO2)C(=O)CNS(=O)(=O)c2ccccc2)cc1 (stereo unspecified) | 14.1 µM (active) | 
COc1ccc(-c2cc3ccccc3n2CC(O)CNCCO)cc1 (stereo unspecified) | 14.1 µM (active) | 
O=C(NC1(C(F)(F)F)C(=O)Nc2c1c(=O)[nH]c(=O)n2-c1ccc(F)cc1)c1cccnc1 (stereo unspecified) | inactive | 
Cc1onc(-c2c(Cl)cccc2Cl)c1C(=O)N1CCc2ccccc2C1 | 2.82 µM (active) | 
CCCN[C@@H](C)C(=O)Nc1c(C)csc1C(=O)OC | inactive | 
N[C@@H](CSCc1ccc(I)cc1)C(=O)O |  | 12.9% [at 11.4 µM] (inactive)
Cc1cc(C)nc(SCC(=O)Nc2ccccc2[N+](=O)[O-])n1 | 7.94 µM (active) | 
Cc1cccc(CNc2ccnc(-c3ccoc3)n2)c1 | 10 µM (active) | 
CC(C)CN1CCC2(CC1)CCN(C(=O)c1csnn1)CC2 | inactive | 
Cc1c(C#N)c(=O)oc2ccc3ccccc3c12 | inactive | 
O=C(O)c1cc(C(=O)O)nc(C(=O)O)c1 |  | 3.49% [at 11.4 µM] (inactive)
Cn1c(SCC(=O)NC2CC2)nnc1-c1cccc(NC(=O)c2ccccc2F)c1 | inactive | 
CC(=O)CC(=O)[C@@]1(O)CC[C@@H]2[C@@H]3C=C(C)C4=CC(=O)CC[C@@H]4[C@H]3CC[C@]21C | 5.01 µM (active) | 
COCCNc1ncnc2ccc(-c3ccccc3OC)cc12 | 5.01 µM (active) | 
Cc1ccccc1Oc1ncnc2sccc12 | 3.55 µM (active) | 
O=C(Nc1cc(Sc2ccccn2)cc([N+](=O)[O-])c1)c1ccc(Cl)cc1 | 3.16 µM (active) | 
COc1ccc(NC(=O)C2c3cc(OC)c(OC)cc3C(=O)N(C)C2c2cccnc2)cc1OC (stereo unspecified) | inactive | 
NCCCc1c(-c2ccccc2)nc(N)[nH]c1=O |  | -12.9% [at 11.4 µM] (inactive)
CCOc1ccc(C(=O)CN2CCN(S(=O)(=O)c3ccc(F)cc3)CC2)cc1 | 7.08 µM (active) | 
COc1ncc2nc(-c3cn(C)c4ccccc34)c(=O)n(-c3ccccc3)c2n1 | inactive | 
O=C(O)c1ccc(C(=O)c2ccccc2C(=O)O)cc1C(=O)O |  | -5.18% [at 11.4 µM] (inactive)
COc1cc(OC)nc(NC(C)=O)n1 | inactive | 
COc1ccc2c(c1)-c1ccccc1S(=O)(=O)N2C | 14.1 µM (active) | 

SMILES | AC50 | activity, negative = inhibition
CO/N=C(\C)CCN1CCCc2nc(C)c(C)cc21 |  | -7.2% [at 11.4 µM] (inactive)
CCOc1cc(CNCCc2ccc(S(N)(=O)=O)cc2)cc(Cl)c1OCc1ccccc1 | 3.55 µM (active) | 
CN(C)c1ncc2nc(CCc3ccccc3)c(=O)n(Cc3ccc(F)cc3)c2n1 | 0.794 µM (active) | 
CC(=O)OCC(=O)[C@@]1(OC(C)=O)[C@H](C)C[C@H]2[C@@H]3C[C@H](F)C4=CC(=O)C=C[C@@]4(C)[C@]3(F)[C@H](O)C[C@@]21C | inactive | 
CC(=O)OC[C@@H]1O[C@H](CCO/N=C\[C@@H](C)[C@H](OCc2ccccc2)C(C)C)C=C[C@@H]1OC(C)=O |  | -11.7% [at 11.4 µM] (inactive)
COC(=O)C(NC(=O)c1ccc(Cl)cc1)(Nc1nc(C)cs1)C(F)(F)F (stereo unspecified) | 5.01 µM (active) | 
Cc1ccc(C(CC(=O)c2ccco2)SCCO)cc1 (stereo unspecified) | 2.82 µM (active) | 
CCC(C)C(NC(=O)OCc1ccccc1)C(=O)OCN1C(=O)c2ccccc2C1=O (stereo unspecified) | 3.16 µM (active) | 
O=C(O)c1ccccc1OP(=O)(O)O |  | 12.1% [at 25.6 µM] (inactive)
CN(C)C(=O)c1ccc(-c2nc(NC3CCNCC3)c3ccccc3n2)cc1 | inactive | 
COc1cc2c(cc1OC)C(C(=O)Nc1ccc3c(c1)OCCO3)C(c1cccnc1)N(C)C2=O (stereo unspecified) | inactive | 
Cc1cc2c(=O)[nH]c(N)nc2nc1C |  | 20.6% [at 11.4 µM] (inactive)
Cc1cc(OC(=O)c2cc(F)c(F)cc2Cl)nc(C)n1 | inactive | 
CC(Oc1ccc(-c2ccccc2)c(F)c1)c1ccn(S(=O)(=O)c2ccc(Cl)cc2)n1 (stereo unspecified) | 3.55 µM (active) | 
N[C@@H](C(=O)O)c1ccc(C(=O)O)c(C(=O)O)c1 | 316 nM (active) and inactive and 3.16 µM (active) | 
COc1ccc(OC)c2[nH]c(=O)c(CCNS(=O)(=O)c3ccc(C)cc3)cc12 | 15.8 µM (active) | 
CCOC(=O)CC1NC(=O)c2ccccc21 (stereo unspecified) | inactive | 
CNc1cc(CSC)nc(SCc2ccc(Cl)c(Cl)c2)n1 | 0.794 µM (active) | 
O=C(Nc1ccc(F)cc1)c1ccc(-n2ccnc2)nc1 | 0.0708 µM (active) | 
COc1ccc(CCNC(=O)CCCCCN2C(=O)c3ccccc3C2=O)cc1 | 2.51 µM (active) | 
CCC(=O)n1nc(-c2ccc(OC)cc2)nc1N | 10 µM (active) | 
Cc1ccccc1-c1ccc2ncnc(-n3ccnc3)c2c1 | 2 µM (active) | 
